Results as given in PubChem BioAssay.
Activity calls are given as the source filed them. No stated cut-off is given here; in the data, active means fold change permeability below about 0.7 or above about 1.3; inactive means in between.

experiment: compounds altering in vitro BBB leakiness – cell-based, FITC-avidin fluorescence, HTS, primary screen (AID 1963498); conditions: brain endothelial barrier, actives lie on both sides; further: test concentration not given here

SMILES | fold change permeability
COc1ccccc1N1CCN(CCCCN2C(=O)c3ccccc3C2=O)CC1 | 0.9 (inactive)
O=C1/C(=C/c2cccs2)CC/C1=C\c1cccs1 | 1.6 (active)
CCC(=O)c1ccc2c(c1)N(CCCN(C)C)c1ccccc1S2 | 1.1 (inactive)
CCCCc1ncc(/C=C(\Cc2cccs2)C(=O)O)n1Cc1ccc(C(=O)O)cc1 | 0.9 (inactive)
N=c1c[n+](N2CCOCC2)[n-]o1 | 0.8 (inactive)
NCCCCNCCCN | 0.7 (active)
CCc1cccc(N(C)C(N)=Nc2cccc3ccccc23)c1 | 1.1 (inactive)
C[N+](C)(C)CCOC(=O)CCC(=O)OCC[N+](C)(C)C | 0.9 (inactive)
O=c1cc(-c2ccc([N+](=O)[O-])cc2)nc2c(-c3ccc(Cl)cc3)c(Cc3ccccc3)[nH]n12 | 1.2 (inactive)
NCCCNCCCCNCCCN | 1.6 (active)
CN(C)CCC=C1c2ccccc2CCc2ccccc21 | 1.1 (inactive)
CC1(C)CC=C(c2cnc3ccccc3c2)c2cc(C(=O)Nc3ccc(C(=O)O)cc3)ccc21 | 1.1 (inactive)
FC(F)(F)c1ccccc1-n1ccnc1 | 1.2 (inactive)
COc1cc2nc(N3CCCC3)nc(NCCCCCN3CCCC3)c2cc1OC | 1.2 (inactive)
N[C@@H](Cc1c[nH]c2ccc(O)cc12)C(=O)O | 1 (inactive)
NC/C=C\C(=O)O | 1.2 (inactive)
Cc1cc2nc(NCCCO)n(CC(=O)c3cc(C(C)(C)C)c(O)c(C(C)(C)C)c3)c2cc1C | 1.1 (inactive)
O=C(Nc1ccccc1)c1cc([N+](=O)[O-])ccc1Cl | 1.5 (active)
NCCCCCCCCCCN | 0.9 (inactive)
Cc1cc(C(C)(C)C)cc(C)c1CC1=NCCN1 | 2 (active)

SMILES | fold change permeability
CCc1ccc2c(-c3cccc(Cl)c3)nc(=O)n(CC)c2n1 | 1.5 (active)
CCCCCCCCCCCCCCCC(=O)OC(CC(=O)O)C[N+](C)(C)C (centres undefined) | 1.3 (active)
O=c1c(O)c(-c2ccc(O)cc2O)oc2cc(O)cc(O)c12 | 0.7 (active)
C1CCc2nnnn2CC1 | 1.3 (active)
CC1(C)CCC=[N+]1[O-] | 0.9 (inactive)
O=C(OCCN1CCOCC1)C1(c2ccccc2)CCCCC1 | 1 (inactive)
CCCC(C)NC(=O)c1ccc(Cl)c(Cl)c1 (centres undefined) | 1.2 (inactive)
CC(=O)N[C@H](C(=O)O)C(C)(C)SN=O | 0.9 (inactive)
Cc1ccccc1C(OCCN(C)C)c1ccccc1 (centres undefined) | 1 (inactive)
CCCCCC[C@@H]([C@@H](C)O)n1cnc2c(N)ncnc21 | 0.7 (active)
CO[C@@]1(NC(=O)CSCC#N)C(=O)N2C(C(=O)O)=C(CSc3nnnn3C)CS[C@@H]21 | 0.9 (inactive)
O=C(Nc1cccc(C(=O)Nc2ccc(S(=O)(=O)O)c3cc(S(=O)(=O)O)cc(S(=O)(=O)O)c23)c1)Nc1cccc(C(=O)Nc2ccc(S(=O)(=O)O)c3cc(S(=O)(=O)O)cc(S(=O)(=O)O)c23)c1 | 0.9 (inactive)
N#C/C(=C\c1ccc(-c2cc(Cl)ccc2Cl)o1)C(=O)Nc1cccc2ncccc12 | 2.1 (active)
NCCCC(=O)O | 0.8 (inactive)
CCCCCCNc1nc(NC2CCN(C)CC2)c2cc(OC)c(OC)cc2n1 | 1 (inactive)
CCCC(=O)NCCc1csc(-c2ccc(Cl)cc2)n1 | 1.5 (active)
C=CCNc1ncnc2ccc(Br)cc12 | 1.2 (inactive)
O=C(O)CNC(=O)C(CS)Cc1ccccc1 (centres undefined) | 0.6 (active)
Brc1c(NC2=NCCN2)ccc2nccnc12 | 1.6 (active)
